PubChem BioAssay AID651947 (Broad Institute, 2012)
Results with a measured potency or affinity are listed apart. Inconclusive results are not listed. A number with no mark means an inactive call.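 The calls were made as follows: active = luminescence drop in HepG2 cells whose fitted half-effect dose is at most twice the top valid dose; inconclusive = flat curve with 30 to 70% signal loss, or unreliable fit; inactive = the rest.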

assay: HepG2 hepatoma cell viability loss – plate reader, dry powder, cytotoxicity control, dose response (AID 651947); settings: ATP luminescence (CellTiter-Glo), 48 h, hits give low values; at 26 µM unless noted

Row | SMILES | max activity
1 | Fc1ccc(Cn2cc(CSc3nnc(C4CCCC4)o3)nn2)cc1 | -18.5% [at 6 µM]
2 | c1ccc(CSc2nnc(-c3ccccn3)o2)cc1 | -20.9% [at 1.6 µM]
3 | c1ccc(-c2nnc(SC(c3ccccc3)c3ccccc3)o2)cc1 | -33% [at 0.8 µM]
4 | Fc1ccc(Cn2cc(CSc3nnc(C4CCC4)o3)nn2)cc1 | -41.8% [at 0.38 µM]
5 | FC(F)(F)Oc1cccc(-c2nnc(SCc3ccccc3)o2)c1 | -17.6% [at 0.195 µM]
6 | c1ccc(-c2nnc(SCCN3CCN(c4ccccc4)CC3)o2)cc1 | -48.3% [at 12 µM]
7 | c1ccc(-c2nnc(SCc3ccncc3)o2)cc1 | -21.6% [at 0.38 µM]
8 | c1ccc(CCc2nnc(-c3ccccc3)o2)cc1 | 27.6%
9 | Fc1ccccc1-c1nnc(SCc2ccccc2)o1 | -29.8% [at 0.195 µM]
10 | Fc1ccc(CSc2nnc(-c3ccc(Cl)cc3)o2)cc1 | -47.5% [at 12 µM]
11 | FC(F)(F)Oc1cccc(CSc2nnc(-c3ccccc3)o2)c1 | 19.6% [at 0.38 µM]
12 | Clc1cccc(CSc2nnc(-c3ccccc3)o2)c1 | -32.2% [at 0.195 µM]
13 | c1ccc(-c2nnc(SCc3cscn3)o2)cc1 | -61.2% [at 12 µM]
14 | FC1(F)CCN(CCSc2nnc(-c3ccccc3)o2)CC1 | -22.5% [at 1.6 µM]
15 | N#Cc1ccccc1CSc1nnc(-c2ccccc2)o1 | 22.9% [at 3 µM]
16 | Brc1ccc(CSc2nnc(-c3ccccc3)o2)cc1 | 32.4% [at 6 µM]
17 | c1ccc(CSc2nnc(-c3cccnc3)o2)nc1 | -43.9%
18 | c1ccc(CSc2nnc(C3CCCCC3)o2)cc1 | 16.5% [at 3 µM]

Row | SMILES | max activity
19 | c1ccc(-c2ccc(CSc3nnc(-c4ccccc4)o3)cc2)cc1 | -30.5% [at 0.38 µM]
20 | COc1ccc(-c2nnc(SCc3ccccn3)o2)cc1 | -23.2% [at 1.6 µM]
21 | c1ccc(-n2cc(CSc3nnc(C4CCC4)o3)nn2)cc1 | -30.4% [at 12 µM]
22 | c1ccc(CSc2nnc(-c3cccnc3)o2)cc1 | -26.9% [at 0.8 µM]
23 | COc1ccccc1CSc1nnc(-c2ccccc2)o1 | -56.1% [at 6 µM]
24 | c1ccc(-c2nnc(SCCN3CCCC3)o2)cc1 | -61.1% [at 0.8 µM]
25 | COc1ccccc1-c1nnc(SCc2ccccc2)o1 | -18.4% [at 0.195 µM]
26 | CS(=O)(=O)c1cccc(-c2nnc(SCc3ccccc3)o2)c1 | 26.3% [at 0.8 µM]
27 | N#Cc1ccc(-c2nnc(SCc3ccccc3)o2)cc1 | 15.9% [at 1.6 µM]
28 | O=S(=O)(Cc1ccccc1)c1nnc(-c2ccccc2)o1 | -24.8%
29 | c1ccc(-c2nnc(SCc3cccnc3)o2)cc1 | 17.3%
30 | Fc1ccc(-c2nnc(SCc3ccccc3)o2)cc1 | 14.5%
31 | Clc1ccc(CSc2nnc(-c3ccccc3)o2)cc1 | -22.7% [at 0.8 µM]
32 | c1ccc(CNc2nnc(-c3ccccc3)o2)cc1 | 25.5% [at 0.195 µM]
33 | Cc1cccc(CSc2nnc(-c3ccccc3)o2)c1 | -51.5% [at 0.195 µM]
34 | FC(F)(F)Oc1ccc(-c2nnc(SCc3ccccc3)o2)cc1 | 21.1% [at 12 µM]
35 | Fc1ccccc1CSc1nnc(-c2ccccc2)o1 | -57.5%
